Measurements: the supplement of paper PMC10646978
± gives the standard deviation.

Tests used:
Details in all cases: modulator concentration 10 µM
[1] = tested on: RAW-Dual (murine macrophage reporter line); experiment: NF-kB reporter (SEAP) activity fold change vs agonist alone; higher = enhanced NF-kB activity
Method in brief: (§1)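 Compound reached 10 μM final in each well by pin transfer, onto RAW-Dual murine macrophage reporter cells seeded at 50 000 per well in 384-well plates. After 1 hour at 37 °C, the cells were stimulated overnight with a PRR agonist. SEAP in the supernatant was read with QUANTI-Blue at 620 nm absorbance for NF-κB, and Lucia luciferase was read with QUANTI-Luc luminescence for IRF. Each signal was turned into fold change against the mean agonist-only control on the same plate, and two replicate plates were averaged with propagated errors.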

[2] = tested on: RAW-Dual (murine macrophage reporter line); experiment: IRF reporter (Lucia luciferase) activity fold change vs agonist alone; higher = enhanced IRF activity
Method in brief: as §1

[3] = tested on: RAW-Dual (murine macrophage reporter line); experiment: viability score (confluency relative to resting cells, overnight) (fraction); higher = more viable, active = viable (0.7 or more)
Method in brief: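 RAW-Dual macrophages in 384-well plates were incubated overnight with compound, final concentration 10 μM. Confluency images from IncuCyte were processed in IncuCyte software into two masks covering all imaged wells. The viability score is each well's confluency relative to resting cells, and a compound met the cutoff when both masks exceeded 70% of resting cells.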

[4] = agonist: CpG ODN 1826 0.5 ug/mL

Row | Structure (SMILES) | NF-kB reporter [1, 4] | NF-kB reporter ([1]; agonist: LPS 0.1 ug/mL) | NF-kB reporter ([1]; agonist: MPLA […]) | IRF reporter ([2]; agonist: 3'3'-cGAMP 10 ug/mL) | IRF reporter ([2]; agonist: LPS 0.1 ug/mL) | IRF reporter ([2]; agonist: MPLA […]) | viability score [3]
1 | C=CCNC(=O)c1cccc(Br)c1 | 0.781 ± 0.061 | 0.962 ± 0.18 | 0.982 ± 0.097 | 0.933 ± 0.044 | 1.11 ± 0.19 | 1.09 ± 0.24 | 1.03 (active)
2 | NC(=O)c1cccnc1 | 0.89 ± 0.16 | 0.878 ± 0.33 | 1.03 ± 0.13 | 0.912 ± 0.034 | 0.984 ± 0.22 | 0.934 ± 0.14 | 1 (active)
3 | O=[N+]([O-])c1cc(C(F)(F)F)ccc1N1CCN(CC=Cc2ccccc2)CC1 | 0.915 ± 0.078 | 1.07 ± 0.099 | 0.985 ± 0.071 | 0.976 ± 0.036 | 1.47 ± 0.24 | 1.14 ± 0.12 | 1.01 (active)
4 | Cc1cc(CNC(=O)CCc2ccc(C(F)(F)F)cc2)c(C)o1 | 1.09 ± 0.061 | 1.01 ± 0.089 | 0.877 ± 0.038 | 1.2 ± 0.069 | 1.14 ± 0.068 | 1.25 ± 0.33 | 0.957 (active)
5 | C1CCC(N2NC2C2NN2C2CCCCC2)CC1 (configuration not stated) | 1.01 ± 0.22 | 1.03 ± 0.11 | 0.964 ± 0.091 | 0.938 ± 0.024 | 1.23 ± 0.19 | 1.05 ± 0.11 | 1.01 (active)
6 | CCC(C)NC(=O)C(=O)Nc1cccc(C(F)(F)F)c1 (configuration not stated) | 0.89 ± 0.093 | 1.05 ± 0.073 | 0.87 ± 0.052 | 1.04 ± 0.058 | 1.16 ± 0.18 | 0.959 ± 0.14 | 1.02 (active)
7 | COc1cc(C(=O)O)ccc1NC(=O)[C@@H]1N[C@@H](CC(C)(C)C)[C@](C#N)(c2ccc(Cl)cc2F)[C@H]1c1cccc(Cl)c1F | 0.35 ± 0.03 | 0.513 ± 0.052 | 0.679 ± 0.058 | 0.608 ± 0.053 | 1.02 ± 0.21 | 0.952 ± 0.34 | 0.122 (inactive)
8 | CC(=O)NC(NC(C)=O)c1cccc([N+](=O)[O-])c1 | 1.15 ± 0.12 | 1 ± 0.13 | 0.998 ± 0.039 | 0.968 ± 0.043 | 0.99 ± 0.085 | 1.05 ± 0.12 | 0.995 (active)
9 | O=C(NCCN1CCN(c2ccc(Cl)cc2)CC1)c1ccno1 | 0.933 ± 0.071 | 0.992 ± 0.082 | 2 ± 0.72 | 1.01 ± 0.05 | 1.24 ± 0.26 | 1.36 ± 0.49 | 0.96 (active)
10 | CC1=C(C(=O)OC2CCCCC2)C(c2ccc(N(C)C)cc2)C2=C(CC(C)(C)CC2=O)N1 (configuration not stated) | 0.767 ± 0.12 | 0.697 ± 0.08 | 1.16 ± 0.1 | 0.843 ± 0.083 | 0.943 ± 0.071 | 1.04 ± 0.22 | 1 (active)
11 | COC(=O)[C@]12CCC(C)(C)C[C@H]1[C@H]1C(=O)C=C3[C@@]4(C)C=C(C#N)C(=O)C(C)(C)[C@@H]4CC[C@@]3(C)[C@]1(C)CC2 | 0.0752 ± 0.0037 | 0.294 ± 0.025 | 0.937 ± 0.086 | 0.0972 ± 0.012 | 0.571 ± 0.071 | 0.585 ± 0.14 | 0.246 (inactive)
12 | Cc1cc2c(cc1S(N)(=O)=O)S(=O)(=O)CCC2 | 1.02 ± 0.094 | 1.03 ± 0.085 | 0.997 ± 0.022 | 1 ± 0.11 | 0.95 ± 0.044 | 0.891 ± 0.14 | 1 (active)
13 | CC1ON(c2ccc(Cl)c(Cl)c2)C(=O)NC1=O (configuration not stated) | 1.02 ± 0.13 | 0.886 ± 0.065 | 1.06 ± 0.11 | 1.03 ± 0.032 | 1.27 ± 0.2 | 1.49 ± 0.24 | 0.998 (active)
14 | Cc1nc(-c2ccc(S(=O)(=O)NC3CCc4nc(N(C)C)ncc4C3)cc2)co1 (configuration not stated) | 0.877 ± 0.065 | 1.21 ± 0.1 | 1.05 ± 0.053 | 1.14 ± 0.074 | 1.21 ± 0.091 | 1.35 ± 0.27 | 0.919 (active)
15 | CCN(CC)c1ccc(C2Nc3ccccc3-c3nnc(SC)nc3O2)c(OC)c1 (configuration not stated) | 0.889 ± 0.07 | 0.986 ± 0.066 | 0.985 ± 0.059 | 0.954 ± 0.024 | 1.39 ± 0.24 | 0.87 ± 0.076 | 1.01 (active)
16 | CCOc1ccccc1NC(=O)NCCc1csc(-n2nc(C)cc2C)n1 | 0.996 ± 0.069 | 1.14 ± 0.096 | 0.797 ± 0.12 | 1.12 ± 0.085 | 0.983 ± 0.061 | 0.938 ± 0.41 | 1.01 (active)
17 | COc1cccc(-c2csc(C(C#N)=CNc3cc(Cl)ccc3OC)n2)c1 | 0.939 ± 0.096 | 1.06 ± 0.083 | 0.963 ± 0.093 | 0.964 ± 0.024 | 1.24 ± 0.21 | 1.01 ± 0.26 | 1.01 (active)
18 | CC(C)Oc1ccc(C(=O)N2CCC(c3ccccc3)S(=O)(=O)CC2)cn1 (configuration not stated) | 1.06 ± 0.08 | 0.861 ± 0.13 | 0.998 ± 0.052 | 0.921 ± 0.054 | 1.03 ± 0.049 | 0.968 ± 0.13 | 0.989 (active)

Row | Structure (SMILES) | NF-kB reporter [1, 4] | NF-kB reporter ([1]; agonist: LPS 0.1 ug/mL) | NF-kB reporter ([1]; agonist: MPLA […]) | IRF reporter ([2]; agonist: 3'3'-cGAMP 10 ug/mL) | IRF reporter ([2]; agonist: LPS 0.1 ug/mL) | IRF reporter ([2]; agonist: MPLA […]) | viability score [3]
19 | CC1Cc2ccccc2N1C(=O)C1CCCN1S(=O)(=O)c1ccc(Cl)cc1 (configuration not stated) | 0.835 ± 0.043 | 0.905 ± 0.12 | 1.27 ± 0.25 | 1.01 ± 0.061 | 1.22 ± 0.18 | 1.47 ± 0.52 | 0.97 (active)
20 | O=C(NC1CCN(c2ccc(C(F)(F)F)cn2)C1)c1nc2ccccc2s1 (configuration not stated) | 1.09 ± 0.056 | 1.05 ± 0.088 | 0.909 ± 0.081 | 0.953 ± 0.049 | 1.27 ± 0.076 | 1.11 ± 0.28 | 0.983 (active)
21 | CCCCCCc1cc2cc(-c3nc(-c4ccc(Oc5ccccc5)cc4)cs3)c(=O)oc2cc1O | 0.962 ± 0.096 | 1.04 ± 0.085 | 0.946 ± 0.068 | 0.873 ± 0.024 | 1.42 ± 0.22 | 1.12 ± 0.29 | 1.01 (active)
22 | Cn1c(=O)cc(N2CCC[C@@H](N)C2)n(Cc2cc(F)ccc2C#N)c1=O | 0.989 ± 0.074 | 1.02 ± 0.055 | 1.02 ± 0.044 | 0.225 ± 0.013 | 0.971 ± 0.061 | 0.886 ± 0.082 | 1 (active)
23 | CC(C)CN(C[C@@H](O)[C@H](Cc1ccccc1)NC(=O)O[C@H]1CO[C@H]2OCC[C@H]21)S(=O)(=O)c1ccc(N)cc1 | 1.74 ± 0.13 | 1.08 ± 0.054 | 1.85 ± 0.069 | 0.916 ± 0.053 | 1.04 ± 0.071 | 1.02 ± 0.1 | 0.997 (active)
24 | CC1(C)CC(=O)c2sc(NC(=O)c3ccccc3)nc2C1 | 1.05 ± 0.078 | 1.08 ± 0.12 | 1 ± 0.036 | 0.807 ± 0.048 | 1 ± 0.13 | 1.02 ± 0.12 | 1 (active)
25 | CCOC(=O)C(CC)Oc1ccc2c(C)c(CC)c(=O)oc2c1 (configuration not stated) | 0.955 ± 0.063 | 0.875 ± 0.071 | 0.976 ± 0.035 | 0.832 ± 0.03 | 0.852 ± 0.13 | 0.848 ± 0.27 | 0.986 (active)
26 | O=C(Cc1ccc([N+](=O)[O-])cc1)NN=Cc1ccncc1 | 0.864 ± 0.26 | 1.08 ± 0.098 | 1.03 ± 0.16 | 0.964 ± 0.038 | 1.15 ± 0.18 | 1.44 ± 0.42 | 1 (active)
27 | COc1ccc(Cl)cc1C(=O)Nc1cc(C(F)(F)F)cc(C(F)(F)F)c1 | 1.03 ± 0.082 | 1.01 ± 0.059 | 0.962 ± 0.086 | 0.966 ± 0.024 | 1.54 ± 0.26 | 1.19 ± 0.23 | 1.01 (active)
28 | COc1cc2c3cc1Oc1cc(ccc1O)OC1c4c(cc(OC)c(O)c4Oc4ccc(cc4)CC3N(C)CC2)CCN1C (configuration not stated) | 0.191 ± 0.011 | 1.05 ± 0.064 | 1.03 ± 0.084 | 0.793 ± 0.034 | 1.47 ± 0.23 | 1.34 ± 0.13 | 0.995 (active)
29 | CCOC(=O)C1=C(C)NC(=S)NC1c1cccc(C)c1 (configuration not stated) | 0.93 ± 0.097 | 1.09 ± 0.097 | 1.05 ± 0.037 | 0.712 ± 0.17 | 0.944 ± 0.045 | 0.835 ± 0.057 | 0.975 (active)
30 | COc1nc(C)cnc1NS(=O)(=O)c1cccnc1-c1ccc(-c2nnco2)cc1 | 0.964 ± 0.21 | 0.98 ± 0.18 | 1 ± 0.09 | 0.852 ± 0.047 | 0.982 ± 0.26 | 1.06 ± 0.24 | 0.979 (active)
31 | Cc1cc(C(=O)Nc2ccc(-n3nnn(C)c3=O)cc2)c(C)o1 | 1.01 ± 0.077 | 1.05 ± 0.083 | 0.809 ± 0.041 | 0.985 ± 0.064 | 1.25 ± 0.076 | 1.28 ± 0.17 | 1.01 (active)
32 | CCN(CC)c1ccc(C=C(C#N)c2n[nH]c(N)c2C#N)c(OC)c1 | 1.43 ± 0.16 | 0.885 ± 0.095 | 0.976 ± 0.092 | 0.577 ± 0.036 | 0.865 ± 0.12 | 1.18 ± 0.15 | 1.02 (active)
33 | O=C(c1cc2cc(F)ccc2s1)N1CCc2ncncc2C1 | 1.05 ± 0.099 | 1.03 ± 0.083 | 0.898 ± 0.063 | 0.927 ± 0.064 | 1.23 ± 0.14 | 1.12 ± 0.3 | 1.01 (active)
34 | Cc1ccc(S(=O)(=O)NC(=O)NN2CC3CCCC3C2)cc1 (configuration not stated) | 1.22 ± 0.17 | 1.17 ± 0.48 | 0.973 ± 0.061 | 0.901 ± 0.082 | 1.23 ± 0.46 | 1.14 ± 0.088 | 0.987 (active)
35 | CCCCCCOc1ccc(N2C(=O)CC(SC(=Nc3ccccc3)Nc3ccccc3)C2=O)cc1 (configuration not stated) | 0.968 ± 0.08 | 1.07 ± 0.073 | 0.856 ± 0.05 | 0.937 ± 0.036 | 1.45 ± 0.092 | 1.23 ± 0.25 | 0.996 (active)
36 | COc1cc(C=Cc2nc3ccccc3nc2O)cc(OC)c1 | 1.06 ± 0.054 | 1.06 ± 0.099 | 1.09 ± 0.074 | 0.565 ± 0.029 | 0.834 ± 0.087 | 1.08 ± 0.29 | 0.872 (active)
